HGIII-sPLA2 inh = Inhibits HGIII-sPLA2 liposome hydrolysis, primary screen. Q9NZ20. QFRET BODIPY PC-A2 liposome hydrolysis, fluorescence. inhibition, % at 12.2 µM. 370,000 compounds, 0.56% hits. AID 743126;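 active = inhibition above mean plus 3 SD of compounds lying within the high and low control bounds, cut at about 19% in these data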;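 note: 0% = median of test compound wells and 100% = no enzyme DMSO wells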
PLCg1 inh = blocks human PLC-gamma1 enzyme activity | P19174 | purified PLC-gamma1, fluorogenic substrate, fluorescence | inhibition, % at 12.2 µM | 370,000 compounds, 0.84% hits; in the data active = inhibition above about 9.5%
PLC-beta3 inh = inhibitors of human phospholipase C beta3. inhibition, % at 12.2 µM. 370,000 compounds, 0.18% hits. Purified PLC-beta3, fluorogenic substrate, fluorescence. Q01970; in the data active = inhibition above about 11%;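 note: 0% = median of compound wells on plate and 100% = full blocker control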
DAGLB inhibitor = blocks human DAGLB lipase activity | HEK293T DAGLB membrane lysate, EnzChek fluorogenic substrate | AID 504411 | inhibition, % at 5.17 µM | 340,000 compounds, 0.059% hits; in the data active = inhibition above about 34%;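 note: 0% = enzyme with vehicle and 100% = wells lacking enzyme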
hGIII sPLA2 conf = human GIII-sPLA2 inhibition, confirmation; shares compounds with HGIII-sPLA2 inh; recombinant hGIII-sPLA2, BODIPY PC-A2 QFRET fluorescence; inhibition, % at 12.2 µM; 2,000 compounds, 34% hits; AID 743280;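 active = mean inhibition across triplicates above the hit cutoff set in the earlier primary screen, cut at about 19% in these data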;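 note: 0% = enzyme with DMSO and 100% = DMSO wells lacking enzyme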
535nm interf = 535nm fluorescence interference, HGIII-sPLA2 counter-screen; shares compounds with HGIII-sPLA2 inh; BODIPY FL product fluorescence interference, QFRET; inhibition, % at 12.2 µM; 2,000 compounds, 8.5% hits; AID 743282;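 active = average inhibition above the solvent-only control mean plus 3 SD, cut at about 6% in these data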;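 note: 0% = DMSO with substrate plus product and 100% = DMSO with substrate alone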
BODIPY interf DR = interferes with 535nm fluorescence in dose response counter-screen; shares compounds with HGIII-sPLA2 inh; BODIPY FL product fluorescence interference, cell-free; IC50, µM; 240 tested, under 10 active;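 active = IC50 at or below 10 µM; inactive = IC50 above 10 µM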
* marks the source's active call; other numbers are inactive results; nt = not tested or not shown. Compounds with a hit are over-represented: about 1.5% of the library has one in this group of screens.

SMILES	HGIII-sPLA2 inh	PLCg1 inh	PLC-beta3 inh	DAGLB inhibitor	hGIII sPLA2 conf	535nm interf	others
CN(C)c1cccc2c1C(=O)c1ccccc1C2=O	25*	7	-4	24	33*	6.6*
c1ccc(C2(CN3CCNC[C@H]3Cc3cccc4ccccc34)CC2)cc1	23*	0	-1	-2	6	-40
COc1ccc(OC)c(CNn2c(-c3cccc(C)c3)nc3ccccc3c2=O)c1	3	-1	-7	-5	nt	nt
CC1(C)Oc2ccc3ccc(=O)oc3c2C(/C=N/O)=C1Cl	21*	-25	-42	1	8	-5
COc1ccc(-c2cc(-c3nnc(SCc4cccc5ccccc45)n3N)[nH]n2)cc1	6	7	2	nt	nt	nt
CCC[C@H]1[C@@H](NC(=O)Nc2ccc3c(c2)OCO3)CC[C@@]23CCCN2C(=O)CCC[C@@H]13	-7	1	-1	nt	nt	nt
COc1ccc(NC(=S)NCCN2CCOCC2)cc1	8	1	0	0	nt	nt
CCCN1CC(=O)N2[C@H](C[C@@]3(n4ccc5ccccc54)c4ccccc4N(S(=O)(=O)c4ccccc4)[C@@H]23)C1=O	-8	-5	-4	nt	nt	nt
Cc1ccc(NCCN(C)C)c2c(=O)c3cc(O)ccc3sc12	-5	1	-5	13	nt	nt
CCCNC(=O)COC(=O)C1CCN(S(=O)(=O)c2ccc3c(c2)OCCO3)CC1	-3	1	0	-1	nt	nt
CC1CCN(C(=O)CSc2ccc(-c3cccc([N+](=O)[O-])c3)nn2)CC1	0	3	-3	0	nt	nt
S=C(Nc1cccc(Cl)c1)OC1CCC12CCC(c1ccccc1)CC2 (stereo not drawn)	-1	4	3	nt	nt	nt
CCn1c(SCC(=O)Nc2cc(C)on2)nnc1-c1cccnc1	nt	nt	nt	-1	nt	nt
C/C(=N\N=C\c1cccc(F)c1)c1nnn(-c2nonc2N)c1C	20*	0	-4	0	-5	-7
Cn1c(=O)oc2ccccc2c1=O	1	3	3	0	nt	nt
O=C1CN(c2nc(-c3ccccc3)c3cc(Cl)ccc3n2)c2ccccc2N1	21*	-1	-5	2	-8	-3
CCCOc1ccc(Br)cc1CSC(=N)N	35*	0	0	-1	18	-15
Cc1ccc(Nc2c(-c3ccccn3)nc3cccc(C)n23)cc1	23*	-4	-16	5	12	-25
CCn1c(-c2csc(C(C)C)c2)n[nH]c1=S	22*	3	6	2	29*	2	BODIPY interf DR=>122
CC1Sc2ccccc2N(Cc2ccc(OC(F)(F)F)cc2)C1=O (stereo not drawn)	11	1	1	nt	nt	nt
CC(C)NC(=S)NC(c1ccccc1)(c1ccccc1)c1ccccc1	22*	-2	-3	-8	29*	-12
CC(C)CC(=O)NC(=S)NNC(=O)c1ccc(NC(=O)C2CCCCC2)cc1	21*	-3	-3	2	37*	-10	BODIPY interf DR=>122
Cc1ccc(C(=O)NNC(=O)C2CCN(C(=O)OC(C)(C)C)CC2)cc1	-5	-1	-6	0	nt	nt
COCC(=O)N1CCN(C(=O)C(=O)c2cccc(C(F)(F)F)c2)CC1	23*	6	2	nt	1	-2
O=C(O)c1cc([N+](=O)[O-])ccc1Nc1ccccc1	0	-43	-52	8	nt	nt
SMILES	HGIII-sPLA2 inh	PLCg1 inh	PLC-beta3 inh	DAGLB inhibitor	hGIII sPLA2 conf	535nm interf	others
Cc1cc(C)n(CC(O)COc2ccccc2[N+](=O)[O-])n1 (stereo not drawn)	22*	2	-1	-1	-5	-7
COC(=O)c1cc(-c2cc3ccccc3s2)c(=O)n2c1CCC2	-3	-37	-50	nt	nt	nt
Cc1cc(-c2n[nH]c(=S)n2CC(C)C)cs1	20*	2	0	1	24*	0
NNC(=O)C1=NOC2COC3(CCN(c4ncccn4)CC3)OCC12 (stereo not drawn)	-1	-1	-1	nt	nt	nt
O=C(NNC(=S)NC(=O)c1ccccc1)c1cccnc1	10	0	-11	2	nt	nt
CCc1ccc(NC(=O)NNC(=O)c2cc3ccccc3cc2O)cc1	27*	-96	-163	2	16	1
CN(C)N1C(N)=C(C#N)C(c2cccc([N+](=O)[O-])c2)C2=C1CC(C)(C)CC2=O (stereo not drawn)	20*	1	-4	4	0	-6
C=CC[n+]1c(-c2ccccc2)csc1NC(C)(C)C	19*	-2	1	-4	21*	-4
O=C(Cn1cnc2ccccc2c1=O)N1CCN(C(=O)C2CCCO2)CC1 (stereo not drawn)	3	-1	0	nt	nt	nt
O=C(NCc1ccccc1)N1CCNCC1	22*	0	-2	0	1	-7
C=CCNC(=O)/C=C/c1cccs1	0	2	1	0	nt	nt
NC(c1csc(Nc2cc(Oc3ccccc3)ncn2)n1)c1ccccc1Cl (stereo not drawn)	21*	0	-15	nt	13	-3
CCCC[C@@H]1C(=O)N2N=Cc3cc(C)c(C)cc3[C@H]2N2N=Cc3cc(C)c(C)cc3[C@@H]12	20*	0	-10	nt	-6	-23
CCCCCCC/C=C(\C)[C@@H](O)[C@@H](C)C(=O)N1CCC[C@@H]1C(=O)O[C@H](C(=O)O[C@@H](C)C(=O)O)[C@@H](C)CC	-58	0	1	nt	nt	nt
CC(=O)N1CCCN(C(=O)Cn2cnc3ccccc3c2=O)CC1	2	0	-1	nt	nt	nt
COc1ccc(C(=O)c2[nH]c(N)c(C(N)=O)c2-c2ccc(OC)c(OC)c2)cc1	1	-52	-78	nt	nt	nt
CCOc1ccc(CSC(=N)N)cc1Cl	26*	2	-5	-6	8	-8
COC(=O)[C@H](CC(C)C)N(CCCc1cn(Cc2ccccc2)nn1)S(=O)(=O)c1ccc(F)cc1Br	-13	1	-1	nt	nt	nt
O=C(N=C1N(Cc2ccccc2)[C@@H](Cc2ccccc2)[C@]2(C=C3CCCCC3n3c(=O)n(-c4ccccc4)c(=O)n32)N1C(=O)OCc1ccccc1)c1ccccc1 (stereo partly drawn)	4	1	-1	nt	nt	nt
O=C1C(=O)N(Cc2ccc(-c3ccccc3)cc2)c2ccc(OC(F)(F)F)cc21	26*	1	-2	nt	34*	1	BODIPY interf DR=>122
N#Cc1ccc(-c2csc(NNC(=O)c3ccc(Br)cc3)n2)cc1	46*	-9	-21	-2	36*	11*
COc1ccccc1NC(=S)N1CCC(c2nc3cc(C)c(C)cc3[nH]2)CC1	21*	-3	-1	1	13	-12
COc1ccc(S(=O)(=O)N2CCc3ccccc3C2)cc1C(=O)O	-6	1	-2	1	nt	nt
